# From ChEMBL document CHEMBL3988442, “University of Dundee, Small-Polar-MMV Screening Library” (2021)
# The campaign covered roughly 38,000 compounds. About 1,200 (3.2%) showed an effect of 50% or more. The median lay at about -58%. What follows is part of a selection rich in strong results, with near analogues and random picks from the rest.
# System: Plasmodium falciparum
# Test: Calibr Malaria Delayed Death Assay SOP
# Assay type: functional, organism-based
# Set-up: scale not given: in the data most compounds retested in dose-response had high values
# Settings: concentration 4.99e-06 (unit not given; other assays of the set use mol/L)
row,Compound,Percent Effect [%]
1,O=C(N1CCCC(n2cncn2)C1)C1(c2cccc(F)c2)CCC1 (stereo not given),-129.3
2,Cc1cccc(CNC(=O)Nc2cc(C(F)(F)F)c[nH]c2=O)n1,-120.3
3,Cc1ccc(S(=O)(=O)Nc2ccc(C)c(C(=O)O)c2)s1,-129.6
4,CN1CCC(N(Cc2ccco2)S(=O)(=O)c2ccc(Br)cc2Cl)CC1,73.43
5,CCCc1ccc(C(=O)N2CCc3c(nc(C)nc3N(C)C)C2)cc1,-63.88
6,O=C(CO)N1CCC(F)(F)C2(CCN(c3ccccc3)C2)C1.O=C(O)C(F)(F)F (stereo not given),-34.49
7,Cc1ccc2c(n1)N(CCn1cccn1)CCN(S(C)(=O)=O)C2.O=C(O)C(F)(F)F,-106
8,O=C1CC(c2cccnc2)c2c(sc3c2CCCC3)N1 (stereo not given),28.11
9,CCCS(=O)(=O)NCCc1ncc(CC)s1,-128.9
10,O=C(Cc1ccccn1)N1C[C@H]2CCC[C@@]2(COc2ccccn2)C1,-9.537
11,O=C(CCCNC(=O)C1CCCO1)Nc1ccc(Cl)cc1 (stereo not given),-38.58
12,COCCN(CC1CCCN(C2Cc3ccccc3C2)C1)C(=O)CO (stereo not given),58.68
13,Cc1c(C)n(Cc2ccccn2)c2nc3c(c(N)c12)CCCC3,45.51
14,CCC(=O)N1CCC2(CC1)C(=O)N(C)CCN2Cc1csc(C)n1.O=C(O)C(F)(F)F,-46.93
15,COc1cccc(N2C(=O)CC3(CCCNC3)C2=O)c1.Cl (stereo not given),-161.5
16,O=C(O)C(F)(F)F.O=C(c1cccc(F)c1)N1CCC2(CC1)CN(c1ccccn1)CCO2,-103.6
17,CNC(=O)CN1CCC(NC2CSCCc3ccccc32)CC1 (stereo not given),-108
18,Cn1cnc(S(=O)(=O)NCCCN2CCCCCC2)c1Cl,-99.75
19,COc1ccc(C(=O)c2cnc(C(C)C)n2C)cc1,-137.4
20,Cc1cc(C[C@@H]2COC[C@@H]2NC(=O)Cn2c(=O)oc3ccccc32)on1,-110.9
21,COCCC(=O)N1CCC2(CC1)CC(c1ccccc1)CN(C)C2 (stereo not given),-5.324
22,O=C(NCC1CC1)C1CCC2(CCN(C(=O)c3ccccn3)CC2)O1.O=C(O)C(F)(F)F (stereo not given),-137.4
23,O=C(NCc1c[nH]c(=O)[nH]c1=O)C1CCOc2ccccc2C1 (stereo not given),-114.6

row,Compound,Percent Effect [%]
1,Cn1nnc(NCc2ccc(OCc3ccc(Cl)cc3)cc2)n1,-71.17
2,O=C1N(Cc2cccc(F)c2F)CCCC1(O)CNCC1CCCCC1 (stereo not given),73.31
3,COCCNC(=O)N1CCSC2(CCCCC2)C1,-161
4,Cc1cccc(CN2C[C@@H]3CCCO[C@@H]3[C@H](NS(C)(=O)=O)C2)n1,-67.26
5,Cc1cc(NC(=O)NC(C)CN2CCN(c3ccccc3)CC2)on1 (stereo not given),58.09
6,Cc1ccc(NC(=O)N2CC[C@@H](O)C2)c(-c2nc(C3CC3)no2)c1,-83.22
7,Cn1cc(CN2C[C@H]3CCC[C@@H](CNc4ncccn4)[C@H]3C2)cn1.O=C(O)C(F)(F)F,-87.54
8,O=C(CN1C=Nc2ccccc2S1(=O)=O)NCc1ccccc1F,-61.62
9,CCOc1ccc(CNC(C)c2cccc(S(=O)(=O)NC)c2)cc1 (stereo not given),46.18
10,CCc1nc(CN2CCCC2C(=O)NC2CC2)cs1 (stereo not given),-16.64
11,Nc1nc2c(c(N3CCCC(c4nnc5ccccn45)C3)n1)CCNC2 (stereo not given),84.29
12,Fc1cccnc1N1CCC(NCc2cccc3cn[nH]c23)C1 (stereo not given),-62.75
13,O=C(CCn1ccc2ccc(F)cc21)/N=c1\[nH]nc(C2CCCO2)s1 (stereo not given),-163.8
14,c1cncc(-c2nc3c(c(NCC4(c5ccncc5)CC4)n2)CCC3)c1,-35.93
15,O=C(O)C(F)(F)F.O=S(=O)(c1cccs1)N1Cc2nc(CN3CCCC3)oc2C1,-93.44
16,CCO[C@H]1CC[C@H]2[C@H]1OCCN2C(=O)CC1=CCCCC1,-84.2
17,CCOC(=O)CSc1nnc(C(N)CC(C)C)o1.Cl (stereo not given),-109.2
18,CCOc1ccc(C(=O)N2CCCCC2Cn2nc(C)cc2C)cn1 (stereo not given),-93.63
19,CN1CCCCc2c1nc1c(c2N)CCCC1,64.21
20,Cc1nn(C)c(C)c1C1CCCN1CCCc1nc2ccccc2o1 (stereo not given),18.49
21,Cc1ccncc1NS(=O)(=O)c1ccc(Cl)s1,-120.5
22,CCOc1cccc(C(C)NCc2ccc(OC)c(OC)c2OC)c1 (stereo not given),77.1
23,CN(Cc1ccc(C#N)cc1)CC1CCS(=O)(=O)C1 (stereo not given),-39.39

row,Compound,Percent Effect [%]
1,CCc1nn(C)c(Cl)c1CN1CCCC2(CC1)CN(C)C(=O)O2 (stereo not given),-46.66
2,CCNC(=O)C1CCN(c2cc(-c3ccccc3)nc3ccnn23)C1 (stereo not given),-30.81
3,O=S(=O)(c1ccccc1)N1CCC[C@]2(C[C@@H](OCC3CC3)CO2)C1,-64.42
4,O=C(CN(CC1CCC1)CC(F)(F)F)N1CCCC1,-123.3
5,Fc1cccnc1Oc1cc(F)c(CN2CCCC2)c(F)c1,13.36
6,CNC(=O)C1CCCN1c1nc(C)c2ccccc2n1 (stereo not given),-23.49
7,CCn1cnnc1CNC(=O)N1CCN(CC(C)C)CC1,-55.6
8,O=C(c1ccon1)N1CCN(c2ccncc2Cl)CC1,-22.81
9,CCc1ccc(CN2CCNC(C(=O)N3CCN(C)CC3)C2)o1 (stereo not given),-22.63
10,Cc1ccc(C(=O)Nc2nnc(C3CC3)s2)c(-n2cnnn2)c1C,-130.7
11,CCn1c(CN(C)Cc2csc(C)n2)nc2cc(F)ccc21,60.85
12,O=S1(=O)CCN2C(=N1)Oc1ccc(S(=O)(=O)N3CCCC3)cc12,-88.45
13,CC(=O)N1CCN(CCNS(=O)(=O)c2cccc(F)c2)CC1,-79.38
14,Cc1ccc2nc(C(=O)N3CC(c4cccnc4)C3)cn2c1,-27.83
15,CCc1[nH]c2c(CNc3cc(C)nc(NC)n3)cc(C)cc2c1C,84.97
16,Cn1ncc2c(=O)[nH]c(CN3CCCC3c3cccs3)nc21 (stereo not given),-14.29
17,Cc1c(C(=O)N2CCCC(O)(CN(C)C)CC2)c2cc(O)ccc2n1C (stereo not given),-101.4
18,O=C(Nc1nccs1)c1csc(NC2CCCC2)n1,-183.6
19,Cc1ncoc1C(=O)N1CCOC(CC2CCCCC2)C1 (stereo not given),-117.2
20,Cc1noc(C)c1CN1CC[C@H](OCC2CC2)[C@@H](Cc2ccccc2)C1,60.12
21,COC[C@@H]1CCC[C@@]12CN(C(=O)C1CCOCC1)CCO2,-66.15
22,Cc1cnn(CCNCC(O)c2ccc(F)c(F)c2)c1 (stereo not given),43.94
23,O=C(NC1CCN(CC2CC2)C1)c1ccc(N2CCC(O)CC2)cc1 (stereo not given),-9.255

row,Compound,Percent Effect [%]
1,CC(=O)c1c(O)n(C)c2ccccc12,-129.1
2,CC(=O)c1cc2c(=O)[nH]c(=O)n(C)c2nc1C,-16.7
3,CN(C)[C@@H]1CCN(c2ncc(F)cn2)[C@H]1Cc1ccncc1.O=C(O)C(F)(F)F.O=C(O)C(F)(F)F,27.12
4,COC1CCN(C(=O)Nc2ccccc2)CC(=O)N(C)c2ccccc21 (stereo not given),-65.05
5,CCC1=N[C@@]2(CC[C@@H]3CN(Cc4ccccc4F)C[C@@H]32)C(=O)N1CC.O=C(O)C(F)(F)F,37.33
6,CN1CCC(C2CCN(Cc3cccc(-n4cccn4)c3)CC2)C1 (stereo not given),85
7,O=C(C1CCC1)N1C(CN2CCOCC2)[C@]2(O)CC[C@H]1CC2 (stereo not given in full),-122.6
8,COCCN1C(=O)CC[C@@H]2[C@H]1CCN2S(=O)(=O)c1cccs1,-44.47
9,O=C(c1cc(Cl)ccc1OC1CCN(C2CCCC2)CC1)N1CCCO1,51.12
10,COc1cccc(-c2n[nH]cc2CNC2CCCN(C)C2)c1 (stereo not given),-88.31
11,Cc1nonc1OCCNC(=O)CCCc1ccc(Cl)cc1,-154.2
12,Cc1ncc(CN2CCC(c3ccnn3C)CC2)n1-c1ccccc1,30.79
13,CNC(=O)c1cc2c(nc1N(C)C)CCN(c1ncccn1)CC2.O=C(O)C(F)(F)F,-20.28
14,N#Cc1ccc(N2CCC3(CCC(=O)N3Cc3ccncc3)CC2)nc1.O=C(O)C(F)(F)F.O=C(O)C(F)(F)F,-114.1
15,CCCS(=O)(=O)N1C[C@H]2C[C@H](C(=O)Nc3cccnc3)[C@@H](C1)O2,-54.27
16,CC(O)CN1CCC(CN(C)Cc2cc(F)cc3cccnc23)CC1 (stereo not given),86.77
17,Cn1cc(-c2ncnc3c2CCN(C(=O)c2cnccn2)CC3)cn1,-80.91
18,Cc1ccc(C(=O)N2C[C@H]3CCC[C@@]3(COc3ccccn3)C2)nc1.O=C(O)C(F)(F)F.O=C(O)C(F)(F)F,6.864
19,CCOc1ccccc1N(C)Cc1nccn1C,20.26
20,O=C(Nc1cn[nH]c1)N1CCCCCC1c1ccncc1 (stereo not given),-103.8
21,COc1c[nH]c(C(=O)Nc2nc(C)cs2)cc1=O,-242.4
